# Laboratory results taken from PubChem BioAssay AID1259412 (Laboratorio de Genomica e Expressao (LGE), UNICAMP, 2018).
# Test: AOX inhibitors, oxygen consumption, profiling panel (AID 1259412);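 on growth (% of control): growth monitored over 72 h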
# Details: AOX-dependent respiration, O2 uptake; measured here: growth, control condition; at 500 µM
row,Structure (SMILES),growth (% of control) [%]
1,COc1cc(NC(=O)c2cccc(F)c2)cc(OC)c1OC,80.8
2,O=C(Nc1cccc(OCc2ccccc2)c1)c1cccc(Br)c1,93.9
3,O=C(Nc1cccc(F)c1)c1ccccc1,92.8
4,Cc1cccc(C(=O)Nc2cccc(I)c2)c1,110
5,O=C(NCc1ccc2c(c1)OCO2)c1cccc(F)c1,48.8
6,N#Cc1cccc(C(=O)Nc2ccccc2)c1,89.5
7,COc1cccc(C(=O)Nc2cccc(OCc3ccccc3)c2)c1,86.7
8,N#Cc1cccc(C(=O)Nc2cccc(OCc3ccccc3)c2)c1,90.3
9,COc1cc(NC(=O)c2cccc(C)c2)cc(OC)c1OC,96.2
10,O=C(Nc1ccccc1)c1cccc(F)c1,101
11,O=C(Nc1ccccc1)c1ccccc1,94.3
12,O=C(Nc1cccc(F)c1)c1cccc(F)c1,78.7
13,COc1cccc(C(=O)Nc2cccc([N+](=O)[O-])c2)c1,109
14,COc1cc(NC(=O)c2cccc(Cl)c2)cc(OC)c1OC,78
15,O=C(Nc1cccc([N+](=O)[O-])c1)c1cccc(Br)c1,80.8
16,Cc1cccc(C(=O)Nc2cccc(OCc3ccccc3)c2)c1,109
17,COc1cccc(C(=O)Nc2ccc(N3CCOCC3)cc2)c1,86.6
18,N#Cc1cccc(C(=O)Nc2cccc(I)c2)c1,117
19,O=C(Nc1cccc(I)c1)c1cccc(Cl)c1,82.8
20,O=C(Nc1cccc(I)c1)c1cccc(Br)c1,103

row,Structure (SMILES),growth (% of control) [%]
1,O=C(Nc1cccc(I)c1)c1ccccc1I,94.8
2,N#Cc1cccc(C(=O)Nc2cccc(F)c2)c1,107
3,Cc1cccc(C(=O)NCc2ccc3c(c2)OCO3)c1,48.8
4,Cc1cccc(C(=O)Nc2ccc(N3CCOCC3)cc2)c1,96
5,O=C(Nc1cccc(OCc2ccccc2)c1)c1cccc(Cl)c1,92.6
6,CCN(CC)CCNC(=O)c1ccccc1,87.9
7,N#Cc1cccc(C(=O)Nc2cccc(Br)c2)c1,89.7
8,COc1cccc(C(=O)Nc2cccc(F)c2)c1,32.6
9,O=C(Nc1cccc(Cl)c1)c1ccccc1,118
10,O=C(NCc1ccc2c(c1)OCO2)c1cccc(Cl)c1,72
11,O=C(Nc1cccc([N+](=O)[O-])c1)c1cccc(F)c1,120
12,O=C(Nc1cccc(OCc2ccccc2)c1)c1cccc(F)c1,81.9
13,N#Cc1cccc(C(=O)Nc2ccccc2C(N)=O)c1,85.5
14,O=C(Nc1ccccc1)c1cccc(Br)c1,91.1
15,O=C(Nc1cccc(Br)c1)c1ccccc1I,98.8
16,Nc1cccc(S(=O)(=O)c2cccc(NC(=O)c3ccccc3)c2)c1,84.2
17,O=C(Nc1ccc(N2CCOCC2)cc1)c1cccc(F)c1,90.8
18,O=C(Nc1ccc(N2CCOCC2)cc1)c1ccccc1I,96.2
19,COc1cc(NC(=O)c2ccccc2)cc(OC)c1OC,76

# Same assay, conditions: AOX-dependent respiration, measured here: O2 uptake, control condition (no AOX), at 500 µM, stronger effect = lower value
row,Structure (SMILES),O2 uptake (% of control) [%]
1,COc1cc(NC(=O)c2cccc(F)c2)cc(OC)c1OC,93.1
2,O=C(Nc1cccc(OCc2ccccc2)c1)c1cccc(Br)c1,107
3,O=C(Nc1cccc(F)c1)c1ccccc1,102
4,Cc1cccc(C(=O)Nc2cccc(I)c2)c1,93.2
5,O=C(NCc1ccc2c(c1)OCO2)c1cccc(F)c1,89.6
6,N#Cc1cccc(C(=O)Nc2ccccc2)c1,105
7,COc1cccc(C(=O)Nc2cccc(OCc3ccccc3)c2)c1,91.3
8,N#Cc1cccc(C(=O)Nc2cccc(OCc3ccccc3)c2)c1,90.1
9,COc1cc(NC(=O)c2cccc(C)c2)cc(OC)c1OC,83.6
10,O=C(Nc1ccccc1)c1cccc(F)c1,103
11,O=C(Nc1ccccc1)c1ccccc1,99.9
12,O=C(Nc1cccc(F)c1)c1cccc(F)c1,103
13,COc1cccc(C(=O)Nc2cccc([N+](=O)[O-])c2)c1,91.5
14,COc1cc(NC(=O)c2cccc(Cl)c2)cc(OC)c1OC,97.8
15,O=C(Nc1cccc([N+](=O)[O-])c1)c1cccc(Br)c1,95.1
16,Cc1cccc(C(=O)Nc2cccc(OCc3ccccc3)c2)c1,108
17,COc1cccc(C(=O)Nc2ccc(N3CCOCC3)cc2)c1,102
18,N#Cc1cccc(C(=O)Nc2cccc(I)c2)c1,87.8
19,O=C(Nc1cccc(I)c1)c1cccc(Cl)c1,88.3
20,O=C(Nc1cccc(I)c1)c1cccc(Br)c1,92

row,Structure (SMILES),O2 uptake (% of control) [%]
1,O=C(Nc1cccc(I)c1)c1ccccc1I,84
2,N#Cc1cccc(C(=O)Nc2cccc(F)c2)c1,103
3,Cc1cccc(C(=O)NCc2ccc3c(c2)OCO3)c1,99
4,Cc1cccc(C(=O)Nc2ccc(N3CCOCC3)cc2)c1,96.2
5,O=C(Nc1cccc(OCc2ccccc2)c1)c1cccc(Cl)c1,110
6,CCN(CC)CCNC(=O)c1ccccc1,95.7
7,N#Cc1cccc(C(=O)Nc2cccc(Br)c2)c1,82.6
8,COc1cccc(C(=O)Nc2cccc(F)c2)c1,79.2
9,O=C(Nc1cccc(Cl)c1)c1ccccc1,88
10,O=C(NCc1ccc2c(c1)OCO2)c1cccc(Cl)c1,101
11,O=C(Nc1cccc([N+](=O)[O-])c1)c1cccc(F)c1,92.7
12,O=C(Nc1cccc(OCc2ccccc2)c1)c1cccc(F)c1,97.4
13,N#Cc1cccc(C(=O)Nc2ccccc2C(N)=O)c1,107
14,O=C(Nc1ccccc1)c1cccc(Br)c1,89.6
15,O=C(Nc1cccc(Br)c1)c1ccccc1I,81
16,Nc1cccc(S(=O)(=O)c2cccc(NC(=O)c3ccccc3)c2)c1,112
17,O=C(Nc1ccc(N2CCOCC2)cc1)c1cccc(F)c1,104
18,O=C(Nc1ccc(N2CCOCC2)cc1)c1ccccc1I,86.1
19,COc1cc(NC(=O)c2ccccc2)cc(OC)c1OC,95.8
